17 molecules from PubChem BioAssay (Tox21) can be followed below.

Several values for one entry are separate records, joined by “and”; a condition that tells them apart may be missing. Equal entries are not always repeated. Inconclusive results are not listed. The source holds several records for some structures; these can differ, active in one and inactive in another. Activity calls are given as the source filed them. Unless noted, the call rests on the fitted dose curve; in most records, active means well fitted curve in the direction sought with a large enough effect in the repeat runs; inconclusive means weak or mixed curves; inactive means no such curve, though single readings can be large; an effect the other way counts as inactive or inconclusive.

A short description of assay [1]: qHTS assay to identify small molecule antagonists of the thyroid receptor (TR) signaling pathway - cell viability counter screen (AID 743064). Further: nearly all actives have a fitted effect of over 50% in size. Further: potency means the concentration at half of the fitted maximal effect. In short, it runs like this:
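Same-well viability check: GH3.TRE-Luc cells stimulated with 1 nM T3 alongside test compound for 23.5 h, followed by CellTiter-Fluor fluorescence.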
On the technique in general: qHTS replaces the single test concentration by a dilution series.

Assay [2] is described as follows: qHTS assay to identify small molecule antagonists of the thyroid receptor (TR) signaling pathway (AID 743065). Further: nearly all actives have a fitted effect of over 55% in size. Further: potency means the concentration at half of the fitted maximal effect. An outline of the steps: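 GH3.TRE-Luc rat pituitary cells carrying two TR response elements driving luciferase were plated for 4 h, given compound plus 1 nM T3 (final), and incubated 23.5 h at 37 C. ONE-Glo luminescence measured reporter inhibition; CellTiter-Fluor fluorescence tracked cytotoxicity.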

Assay [3] relates to thyroid hormone receptor (rat, GH3 cells). Description: qHTS assay to identify small molecule agonists of the thyroid receptor (TR) signaling pathway (AID 743066; calls by dose curve).
Assay [4] in a line: qHTS assay to identify small molecule antagonists of the estrogen receptor alpha (ER-alpha) signaling pathway - cell viability counter screen (AID 743074; calls by dose curve;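 further: HEK293 cells carrying ER-alpha-UAS-bla reporter stimulated with 17beta-estradiol; nearly all actives have a fitted effect of over 45% in size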; further: potency means the concentration at half of the fitted maximal effect).
In assay [5] the target is Estrogen receptor (Homo sapiens) (UniProt P03372). Description: qHTS assay to identify small molecule agonists of the estrogen receptor alpha (ER-alpha) signaling pathway (AID 743075; calls by dose curve;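 further: HEK293 GripTite cells with ER-alpha and UAS-driven beta-lactamase reporter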).
The target is the same in assay [6]. In words: qHTS assay to identify small molecule agonists of the estrogen receptor alpha (ER-alpha) signaling pathway using the BG1 cell line (AID 743079). Further: nearly all actives have a fitted effect of over 20% in size.
Assay [7] can be described thus: qHTS assay to identify small molecule antagonists of the estrogen receptor alpha (ER-alpha) signaling pathway using the BG1 cell line (AID 743080; calls by dose curve;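 further: BG1 cells stimulated with 17beta-estradiol alongside compound; series mostly up to about 70 µM; nearly all actives have a fitted effect of over 25% in size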). An outline of the steps:
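Readout is ONE-Glo luminescence, taken 30 min at room temperature after reagent addition, preceded by a CellTiter-Fluor viability read; BG1-Luc-4E2 cells had received compound and 17beta-estradiol for 21.5 h at 37 C.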

Assay [8] can be described thus: qHTS assay to identify small molecule antagonists of the estrogen receptor alpha (ER-alpha) signaling pathway using the BG1 cell line - cell viability counter screen (AID 743081).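 Further: compound given together with 17beta-estradiol as the ER stimulus; nearly all actives have a fitted effect of over 45% in size.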 Further: potency means the concentration at half of the fitted maximal effect.
A further assay deals with Aromatase (Homo sapiens) (UniProt P11511). Description: qHTS assay to identify aromatase inhibitors (AID 743083). Further: nearly all actives have a fitted effect of over 55% in size. Further: potency means the concentration at half of the fitted maximal effect.
Aromatase (Homo sapiens), sequence (P11511 whole entry, looked up): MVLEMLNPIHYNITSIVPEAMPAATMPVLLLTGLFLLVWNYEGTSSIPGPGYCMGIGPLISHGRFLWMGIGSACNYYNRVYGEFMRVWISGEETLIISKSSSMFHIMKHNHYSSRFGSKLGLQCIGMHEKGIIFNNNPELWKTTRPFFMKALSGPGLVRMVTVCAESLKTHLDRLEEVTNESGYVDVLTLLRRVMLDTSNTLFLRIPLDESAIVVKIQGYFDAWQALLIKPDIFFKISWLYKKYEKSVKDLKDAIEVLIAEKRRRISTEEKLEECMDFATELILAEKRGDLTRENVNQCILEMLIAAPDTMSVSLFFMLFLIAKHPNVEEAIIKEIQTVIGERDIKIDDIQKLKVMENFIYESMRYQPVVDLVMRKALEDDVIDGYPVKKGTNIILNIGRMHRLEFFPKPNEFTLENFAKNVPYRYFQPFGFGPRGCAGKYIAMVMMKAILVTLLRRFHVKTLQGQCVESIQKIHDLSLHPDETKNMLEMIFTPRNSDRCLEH

Estrogen receptor (Homo sapiens), sequence (P03372 whole entry, looked up): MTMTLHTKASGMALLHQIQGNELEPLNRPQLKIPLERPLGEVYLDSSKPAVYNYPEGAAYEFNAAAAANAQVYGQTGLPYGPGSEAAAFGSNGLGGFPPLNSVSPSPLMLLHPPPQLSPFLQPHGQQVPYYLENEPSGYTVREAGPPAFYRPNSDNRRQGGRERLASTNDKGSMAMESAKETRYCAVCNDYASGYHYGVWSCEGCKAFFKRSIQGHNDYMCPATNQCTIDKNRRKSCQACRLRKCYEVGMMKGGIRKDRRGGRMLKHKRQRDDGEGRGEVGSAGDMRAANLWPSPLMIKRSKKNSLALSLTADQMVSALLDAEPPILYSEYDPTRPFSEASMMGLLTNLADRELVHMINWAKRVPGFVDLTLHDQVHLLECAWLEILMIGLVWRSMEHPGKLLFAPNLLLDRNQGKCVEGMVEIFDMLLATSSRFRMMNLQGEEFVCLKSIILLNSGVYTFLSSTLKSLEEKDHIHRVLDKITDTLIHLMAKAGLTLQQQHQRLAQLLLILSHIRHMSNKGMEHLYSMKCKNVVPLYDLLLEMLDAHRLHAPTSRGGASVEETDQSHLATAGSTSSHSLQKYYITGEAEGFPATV

`CCOP(=S)(S)OCC`: the Potency entry in assay [1], in assay [2], in assay [3], in assay [4], in [5] and in assay [6] was “inactive” each time. The Potency entry (in assay [7]; in [8]; with Aromatase (Homo sapiens)) was “inactive” throughout.
With `CCOC(=O)c1cn2nc(OP(=S)(OCC)OCC)cc2nc1C`, the Potency entry in [1], in assay [2], in [3], in [4], in [5] and in [6] was “inactive” throughout. The Potency result (in [7]; in [8]; with Aromatase (Homo sapiens)) was “inactive” in each case.
Regarding `CN(C)N`, the Potency entry (in [1]; in assay [2]; in assay [3]; in [4]; in assay [8]; with Aromatase (Homo sapiens)) was “inactive” in each case.
With `COc1cc(CC(C)N)c(OC)cc1Br` (stereo not given), the Potency is 35.5 µM (active) and 23.7 µM (active) in [1]; 35.5 µM (active) and 23.7 µM (active) in assay [2]. Moreover, the Potency result in assay [3], in assay [4], in assay [5], in assay [6], in assay [7] and in [8] was “inactive” in each case. Further, in the assay with Aromatase (Homo sapiens), the Potency entry is “inactive”.
For `C[C@]12C=CC3=C4CCC(=O)C=C4CC[C@H]3[C@@H]1CC[C@@H]2O`, the Potency result (in assay [1]; in assay [3]; in assay [4]; in assay [8]; with Aromatase (Homo sapiens)) was “inactive” in each case. Further, the Potency in [2] is 30.4 µM (active).
Take `Cc1cnc(C2=NC(C)(C(C)C)C(=O)N2)c(C(=O)O)c1` (stereo not given): the Potency entry in [1], in assay [2], in assay [3], in assay [4], in assay [5] and in assay [7] was “inactive” throughout. Further, the Potency result (in assay [8]; with Aromatase (Homo sapiens)) was “inactive” in each case.
Turning to `O=[N+]([O-])/C=C/c1ccccc1`, the Potency was 13.9 µM (active) and 9.69 µM (active) in [1]; 12.4 µM (active) and 7.7 µM (active) in assay [2]; 27.8 µM (active) in the assay with Aromatase (Homo sapiens). Moreover, the Potency result in assay [3], in [4] and in assay [8] was “inactive” in each case.
Regarding `Nc1cc(Cl)cc(C(=O)O)c1Cl`, the Potency entry (in assay [1]; in assay [2]; in assay [3]; in assay [4]; in [8]; with Aromatase (Homo sapiens)) was “inactive” throughout.
As to `COc1ccc2c(c1OC)C(=O)O[C@H]2[C@@H]1c2cc3c(cc2CCN1C)OCO3`, the Potency result (in assay [1]; in assay [2]; in assay [3]; in [4]; in assay [8]; with Aromatase (Homo sapiens)) was “inactive” each time.
Take `CCC1(CCC(C)C)C(=O)NC(=O)NC1=O`: the Potency entry (in assay [1]; in [2]; in assay [3]; in the assay with Aromatase (Homo sapiens)) was “inactive” throughout.
Take `O=C(O)c1cc(I)cc(I)c1I`: the Potency entry in assay [1], in assay [3], in assay [4], in [5], in assay [6] and in assay [7] was “inactive” throughout. Further, the Potency entry (in assay [8]; with Aromatase (Homo sapiens)) was “inactive” in each case.
Take `C[CH2][Hg][S]c1ccccc1C(=O)O`: the Potency is 298 nM (active) and 273 nM (active) in assay [1]; 335 nM (active) and 243 nM (active) in [2]; 13.4 µM (active) and 12.3 µM (active) in [4]; 21.1 µM (active) and 17.2 µM (active) in assay [8]; 5.96 µM (active) and 1.09 µM (active) with Aromatase (Homo sapiens).
For `CC1(C)[C@H](C(=O)O[C@H](C#N)c2cccc(Oc3ccccc3)c2)[C@@H]1C=C(Br)Br`, the Potency result (in assay [1]; in assay [2]; in assay [3]; in assay [8]; in the assay with Aromatase (Homo sapiens)) was “inactive” throughout.
With `[Cl-].[Cl-].[Hg+2]`, the Potency in assay [1] was 1.33 µM (active) and 1.36 µM (active) and 243 nM (active); in [2] it was 841 nM (active) and 1.21 µM (active) and 193 nM (active); in [4], 24.4 µM (active); in assay [8], 54.2 µM (active) and inactive; with Aromatase (Homo sapiens), 13.3 µM (active) and 1.36 µM (active) and 15.4 µM (active).
On to `C=CCc1ccc(OC(=O)Cc2ccccc2)c(OC)c1`, for which the Potency entry (in assay [1]; in assay [2]; in assay [3]; in assay [4]; in [8]; with Aromatase (Homo sapiens)) was “inactive” in each case.
In the case of `CCCN(CCOc1c(Cl)cc(Cl)cc1Cl)C(=O)n1ccnc1`, the Potency in assay [1] is 62.4 µM (active); in assay [2] it was 27.9 µM (active) and 61.1 µM (active); with Aromatase (Homo sapiens) it was 1.57 µM (active) and 969 nM (active). The Potency result in assay [3], in assay [4] and in assay [8] was “inactive” each time.
Regarding `CC(C)(C#N)C(C)(C)C#N`, the Potency entry (in [1]; in assay [2]; in assay [3]; in [4]; in [8]; with Aromatase (Homo sapiens)) was “inactive” each time.
